Nine compounds from PubChem BioAssay (NCI) can be followed below.

Test systems include SR leukemia; RPMI-8226 leukemia; OVCAR-8 ovarian; OVCAR-5 ovarian; OVCAR-4 ovarian; SK-OV-3 ovarian; IGROV1 ovarian; OVCAR-3 ovarian; NCI/ADR-RES ovarian; T-47D breast; BT-549 breast; MDA-MB-435 melanoma; MCF7 breast; HCT-116 colon; HCC-2998 colon; KM12 colon; MDA-MB-468 breast.
Test in all cases: NCI-60 one-dose screen, 48 h (100 = growth as untreated, 0 = no growth, -100 = all killed)
Holding throughout (conditions): 10 µM unless noted

About 83,000 compounds went through this panel and 20% of them were active in at least one assay; those are over-represented in the sample as a whole.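 The endpoint reported here, percent growth, reads 100 for growth as untreated, 0 for no net growth and -100 for all cells dead.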 Unmarked numbers belong to inactive results. Calls of active or inactive are those of the source. How the source made its calls: active means growth percent below 10; inactive means the rest.

Regarding `O=C(NNc1ccccc1)n1c(=O)c2ccccc2c(=O)n1-c1ccccc1`, the growth in the assay with SR leukemia was 80.8%; with RPMI-8226 leukemia, 102%; in the assay on OVCAR-8 ovarian it was 96.7%; with OVCAR-5 ovarian, 96.1%; with OVCAR-4 ovarian, 97.6%; in the assay on SK-OV-3 ovarian, 85.5%. Further, the growth in the assay with IGROV1 ovarian is 96.4%; in the assay with OVCAR-3 ovarian, 104%; with NCI/ADR-RES ovarian, 98.3%; in the assay with T-47D breast, 87.9%; in the assay on BT-549 breast, 90%; in the assay with MDA-MB-435 melanoma, 97.8%. Also, the growth with MCF7 breast was 88.3%; with HCT-116 colon it was 79.2%; in the assay on HCC-2998 colon, 108%; in the assay with KM12 colon, 93.3%; in the assay on MDA-MB-468 breast, 99%.
In the case of `CC(=O)Nc1cccc(Nc2nc(NCc3ccccc3)c3ccccc3n2)c1`, the growth with SR leukemia was -45.3% (active); with RPMI-8226 leukemia, -38.3% (active); in the assay on OVCAR-8 ovarian it was -73.6% (active); with OVCAR-5 ovarian it was -98.4% (active); in the assay with OVCAR-4 ovarian, -73.2% (active); in the assay with SK-OV-3 ovarian, -96.2% (active). Besides, the growth in the assay on IGROV1 ovarian was -94.1% (active); with OVCAR-3 ovarian, -79.3% (active); in the assay on NCI/ADR-RES ovarian it was -65% (active); with T-47D breast it was -60.1% (active); with BT-549 breast, -86.8% (active); with MDA-MB-435 melanoma it was -92.8% (active). The growth in the assay on MCF7 breast is -77.2% (active); in the assay with HCT-116 colon it was -74.7% (active); in the assay with HCC-2998 colon it was -98.8% (active); in the assay with KM12 colon, -66% (active); in the assay on MDA-MB-468 breast, -93.7% (active).
Take `COc1cc(-c2ccc(/C=N/NC(=O)c3[nH]c4ccc(Br)cc4c3-c3ccccc3)o2)cc(OC)c1OC`: the growth in the assay on SR leukemia is 78%; in the assay with RPMI-8226 leukemia, 63.2%; with OVCAR-8 ovarian, 67.2%; with OVCAR-5 ovarian, 99.6%; in the assay with OVCAR-4 ovarian it was 92.3%; with SK-OV-3 ovarian, 92.6%. Besides, the growth in the assay on IGROV1 ovarian is 95.1%; with OVCAR-3 ovarian it was 95.6%; in the assay on NCI/ADR-RES ovarian it was 59%; in the assay with T-47D breast, 85.7%; in the assay with BT-549 breast, 95.4%; in the assay on MDA-MB-435 melanoma, 90.3%. For the same compound, the growth in the assay on MCF7 breast was 70%; in the assay on HCT-116 colon it was 76.7%; in the assay with HCC-2998 colon it was 110%; in the assay on KM12 colon, 82.3%; in the assay with MDA-MB-468 breast, 88.6%.
For the compound `CN1CCc2c(sc3ncnc(N/N=C/c4ccc(Cl)cc4Cl)c23)C1`, the growth in the assay with SR leukemia was -16.5% (active); in the assay on RPMI-8226 leukemia, -9.12% (active); in the assay with OVCAR-8 ovarian, 6.87% (active); in the assay on OVCAR-5 ovarian, -18.6% (active); in the assay with OVCAR-4 ovarian, -40.6% (active); in the assay on SK-OV-3 ovarian, 0.686% (active). Besides, the growth in the assay with IGROV1 ovarian is 30.4%; with OVCAR-3 ovarian, -56.5% (active); with NCI/ADR-RES ovarian, 8.35% (active); in the assay with T-47D breast, 76.9%; in the assay with BT-549 breast, -40.2% (active); with MDA-MB-435 melanoma, -23.7% (active). Also, the growth in the assay on MCF7 breast was 3.77% (active); in the assay on HCT-116 colon, -64.1% (active); in the assay with HCC-2998 colon, 24.1%; in the assay with KM12 colon it was 24.8%; in the assay on MDA-MB-468 breast, -67.5% (active).
As for `CC(=O)Oc1ccccc1C(=O)[Se]CC(=O)Nc1cccc(C(F)(F)F)c1`, the growth in the assay on SR leukemia was 31.2%; with RPMI-8226 leukemia, 35.6%; with OVCAR-8 ovarian it was -46.6% (active); in the assay with OVCAR-5 ovarian, -30.9% (active); in the assay on OVCAR-4 ovarian it was 39.6%; with SK-OV-3 ovarian, 0.121% (active). Also, the growth is -64.9% (active) in the assay with IGROV1 ovarian; -12% (active) in the assay with OVCAR-3 ovarian; -63.8% (active) with NCI/ADR-RES ovarian; 56.5% with T-47D breast; -91% (active) with BT-549 breast; -29.7% (active) in the assay with MDA-MB-435 melanoma. Further, the growth with MCF7 breast was 3.36% (active); in the assay on HCT-116 colon, -47.7% (active); in the assay with HCC-2998 colon it was 60%; in the assay on KM12 colon it was 25.3%; in the assay with MDA-MB-468 breast, -88.8% (active).
Take `O=C(N/N=C/c1ccc(-c2ccc(O)cc2)s1)c1[nH]c2ccc(Br)cc2c1-c1ccccc1`: the growth was -22.4% (active) in the assay with SR leukemia; -8.25% (active) in the assay with RPMI-8226 leukemia; 25.1% in the assay with OVCAR-8 ovarian; 18.7% in the assay on OVCAR-5 ovarian; 20.3% in the assay with OVCAR-4 ovarian; 31.6% in the assay with SK-OV-3 ovarian. Further, the growth in the assay with IGROV1 ovarian was 12.9%; with OVCAR-3 ovarian, 21.4%; with NCI/ADR-RES ovarian, -27.4% (active); in the assay with T-47D breast, 12.4%; with BT-549 breast, -12.1% (active); with MDA-MB-435 melanoma it was 2.37% (active). For the same compound, the growth in the assay with MCF7 breast is 6.81% (active); in the assay with HCT-116 colon, 1.35% (active); in the assay with HCC-2998 colon it was 7.81% (active); in the assay with KM12 colon, 7.71% (active); in the assay on MDA-MB-468 breast, 5.96% (active).
As to `Cc1c(C(=O)NNC(=O)c2ccc(Cl)cc2)nnn1-c1ccc(Br)cc1`, the growth in the assay on SR leukemia was 84.3%; in the assay with RPMI-8226 leukemia it was 98.2%; in the assay on OVCAR-8 ovarian, 103%; in the assay on OVCAR-5 ovarian, 95.2%; with OVCAR-4 ovarian, 96.5%; in the assay with SK-OV-3 ovarian it was 90.2%. Besides, the growth in the assay with IGROV1 ovarian was 105%; with OVCAR-3 ovarian, 115%; in the assay with NCI/ADR-RES ovarian it was 97.5%; in the assay on T-47D breast, 93%; with BT-549 breast, 96.5%; in the assay on MDA-MB-435 melanoma, 100%. Besides, the growth with MCF7 breast is 84.3%; in the assay with HCT-116 colon, 89.5%; in the assay with HCC-2998 colon it was 105%; in the assay with KM12 colon it was 104%; in the assay on MDA-MB-468 breast, 95.6%.
For the compound `CC1=C(C(=O)OC(C)C)C(c2cccc(O)c2)NC(=S)N1` (stereo not drawn), the growth in the assay on SR leukemia is 90.7%; in the assay on RPMI-8226 leukemia, 88.9%; in the assay on OVCAR-8 ovarian it was 104%; in the assay with OVCAR-5 ovarian, 104%; with OVCAR-4 ovarian, 98%; in the assay on SK-OV-3 ovarian, 97.9%. Further, the growth in the assay with IGROV1 ovarian was 110%; in the assay with OVCAR-3 ovarian, 120%; in the assay with NCI/ADR-RES ovarian, 105%; with T-47D breast, 93.7%; in the assay on BT-549 breast, 127%; in the assay with MDA-MB-435 melanoma, 104%. Also, the growth is 90.6% in the assay with MCF7 breast; 102% in the assay on HCT-116 colon; 105% in the assay on HCC-2998 colon; 106% in the assay with KM12 colon; 92% in the assay on MDA-MB-468 breast.
`Clc1cccc(Cl)c1/C=C/c1cc(/C=C/c2ccc(Br)cc2)c2ccccc2n1`: the growth in the assay with SR leukemia was 92.4%; in the assay with RPMI-8226 leukemia, 86.6%; with OVCAR-8 ovarian, 101%; in the assay with OVCAR-5 ovarian it was 97.4%; with OVCAR-4 ovarian, 93.8%; in the assay with SK-OV-3 ovarian, 98.2%. Moreover, the growth was 96.6% in the assay on IGROV1 ovarian; 111% with OVCAR-3 ovarian; 95.5% with NCI/ADR-RES ovarian; 81.2% in the assay on T-47D breast; 91.2% in the assay with BT-549 breast; 99.9% in the assay with MDA-MB-435 melanoma. Also, the growth with MCF7 breast was 83.3%; in the assay with HCT-116 colon it was 95.8%; with HCC-2998 colon, 118%; in the assay with KM12 colon it was 102%; in the assay with MDA-MB-468 breast, 111%.
